Experimental findings from PubChem BioAssay (NCATS) are described below.

Unmarked numbers belong to inactive results. Inconclusive results are not listed. Activity calls are given as the source filed them. Calls come from the whole dose curve; as a rule, active = well fitted curve in the direction sought with a large enough effect; inconclusive = small, poorly fitted or top-dose-only effect, or another doubt; inactive = no such curve, though single readings can be large; an effect the other way counts as inactive or inconclusive.

Test [1] has as its system Zika virus NS2B-NS3 protease (linked construct). Kind of test: Primary screen NINDS Rhodamine qHTS for Zika virus inhibitors (AID 1347160). For activity change, negative = inhibition: % is set by controls: 0 for no effect and ±100 for the full control effect. Note: nearly all actives have a fitted effect of over 55% in size. In outline: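 Enzyme (25 nM, linked NS2B-NS3) was preincubated 15 min with compound in 10 mM Tris-HCl pH 8.0, 0.01% Tween 20. Rhodamine110 substrate (1.5 microM) was then added and fluorescence read at start and after 15 min.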
Test [2] has as its target Calcium and integrin-binding protein 1 (Homo sapiens) (UniProt Q99828). Kind of test: Primary qHTS for Identification of Calcium Integrin Binding Protein 1 (CIB1) Competitor (AID 1508620).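 Note: GST tagged CIB1 binding a fluorescein labelled alphaIIb integrin peptide tracer; top concentration of the series differs between compounds; % is set by controls: 0 for no effect and ±100 for the full control effect.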 In outline:
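CIB1-GST (1 uM final) and compound incubated 15 min at room temperature before adding FITC-alphaIIb peptide tracer (100 nM final). Competition for binding read by fluorescence polarization (ex 480, em 540) after another 15 min at room temperature.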
Background: Quantitative high-throughput screening tests each substance at several concentrations.

A short description of test [3]: Primary qHTS for inhibitors of nuclear receptor binding SET domain protein 2 (NSD2) in an isogenic RCH-ACV NSD2 p.E1099K mutant (9B) (AID 1645876). Note: nearly all actives have a fitted effect of over 70% in size. Note: potency is the fitted concentration of half-maximal effect.
Test [4] concerns the target Glutathione peroxidase 1 (Homo sapiens) (UniProt P07203). Nature of the test: Primary qHTS Assay for Inhibitors of Recombinant Selenoprotein Glutathione Peroxidase 1 (GPX1) (AID 1845191). For activity, negative = inhibition: % is set by controls: 0 for no effect and ±100 for the full control effect. Note: nearly all actives have a fitted effect of over 65% in size. In outline:
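NADPH consumption tracked by fluorescence at 340/450 nm between t=0 and t=15 min, room temperature. Final mix: 10 nM GPX1, 100 nM glutathione reductase, 1 mM GSH, 0.5 mM NADPH, 0.5 mM cumene hydroperoxide, 0.01% BSA; 30 min compound–enzyme preincubation.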

Test [5] concerns the target Phospholipid hydroperoxide glutathione peroxidase GPX4 (Homo sapiens) (UniProt P36969). Nature of the test: Primary qHTS Assay for Inhibitors of Recombinant Selenoprotein Glutathione Peroxidase 4 (GPX4) (AID 1845192). Note: % is set by controls: 0 for no effect and ±100 for the full control effect; nearly all actives have a fitted effect of over 65% in size. In outline:
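NADPH consumption followed by fluorescence at 340/450 nm, t=0 and after 15 min at room temperature. Reaction started with cumene hydroperoxide (0.5 mM final) after 30 min compound–GPX4 preincubation; final 200 nM GPX4, 100 nM GR, 1 mM GSH, 0.5 mM NADPH.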

For test [6], the target named is Luciferin 4-monooxygenase (Photinus pyralis) (UniProt P08659). Kind of test: Primary firefly luciferase (FLuc) qHTS assay for identification of artifact compounds. (AID 1845220).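 For activity change, negative = inhibition: plate controls were DMSO vehicle for no effect and no enzyme for full effect.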 Note: nearly all actives have a fitted effect of over 60% in size. The note with it: outcome: dose series up to 54.1 µM unless noted. In outline: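 Compounds sat 15 min at room temperature with 10 uM luciferin and 10 uM ATP (pH 7.6 Tris acetate). Firefly luciferase (10 nM final) was then added, and luminescence was read 5 min later. Data normalized to no-enzyme and DMSO controls were Hill-fitted.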

The subject of test [7] is Nanoluciferase (engineered Oplophorus gracilirostris luciferase). Nature of the test: Primary Nanoluciferase (NLuc) qHTS assay for identification of artifact compounds. (AID 1845222).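 Note: 0% = DMSO and -100% = no enzyme.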 In outline:
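Luminescence from secreted NLuc (filtered, 1:55-diluted S16 cell medium) read 5 min after Nano-Glo substrate; compounds preincubated 15 min, RT. Hill fits of inhibition normalized to DMSO and no-enzyme.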

In another test the test system is CRL-7250. Kind of test: Cytotoxic Profiling of Annotated Libraries Using Quantitative High-Throughput Screening (AID 1296008). For max response: % is set by controls: 0 for no effect and ±100 for the full control effect. Note: nearly all actives have a fitted effect of over 60% in size. Note: potency is the fitted concentration of half-maximal effect. The note with it: Five cell lines viability, CellTiter-Glo ATP luminescence, 48-72 h; max response: active compounds read low. In outline: (§1)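 Cytotoxicity was measured as CellTiter-Glo ATP luminescence, read after 10 min at room temperature. Compound treatment of the cells lasted 48 or 72 hr at 37 degrees Celsius in a qHTS format.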
In general terms: ATP-based viability assays read luminescence as a measure of living cells.

Another test has as its system HEK293. The test is described as above. The conditions noted are these: Five cell lines viability, CellTiter-Glo ATP luminescence, 48-72 h; max response: active compounds read low. In outline: as §1
The test system of the next test is HaCat. The test is described as above. The conditions noted are these: Five cell lines viability, CellTiter-Glo ATP luminescence, 48-72 h; max response: active compounds read low. In outline: as §1
In a further test the test system is NIH3T3. The test is described as above. The note with it: Five cell lines viability, CellTiter-Glo ATP luminescence, 48-72 h; max response: active compounds read low. In outline:
as §1

The next test relates to CASKI. Nature of the test: Primary qHTS to identify gynecologic anti-cancer compounds using libraries of approved drugs and bioactive compounds (AID 1345084). Note: nearly all actives have a fitted effect of over 55% in size. Note: potency is the fitted concentration of half-maximal effect. The conditions noted are these: Gynecologic cancer cell panel viability, ATPlite luminescence, 48 h; series mostly up to 57.5 µM. In outline:
(§2)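 Cells, 1,000 per well, were allowed to settle for 16 h at 37 C before compound addition. Five concentrations were tested for 48 h, and viability was read by ATPlite luminescence after 15 min at room temperature.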

A further test has as its system Es-2. The description is as above. The conditions noted are these: Gynecologic cancer cell panel viability, ATPlite luminescence, 48 h; series mostly up to 57.5 µM. In outline: as §2
In a further test the test system is JEG-3. The test is described as above. The conditions noted are these: Gynecologic cancer cell panel viability, ATPlite luminescence, 48 h; series mostly up to 57.5 µM. In outline: as §2
A further test deals with PA-1. The test is described as above. The note with it: Gynecologic cancer cell panel viability, ATPlite luminescence, 48 h; series mostly up to 57.5 µM. In outline:
as §2

The next test has as its system Tov-21-G. The test is described as above. The conditions noted are these: Gynecologic cancer cell panel viability, ATPlite luminescence, 48 h; series mostly up to 57.5 µM. In outline:
as §2

In another test the test system is C33A. The test is described as above. The note with it: Gynecologic cancer cell panel viability, ATPlite luminescence, 48 h; series mostly up to 57.5 µM. In outline:
as §2

The test system of a further test is Hek293T. The description is as above. The note with it: Gynecologic cancer cell panel viability, ATPlite luminescence, 48 h, control line for the selectivity index; series mostly up to 57.5 µM. In outline:
as §2

A further test deals with OV90. Described as above. The conditions noted are these: Gynecologic cancer cell panel viability, ATPlite luminescence, 48 h; series mostly up to 57.5 µM. In outline: as §2
The subject of another test is Tov112D. Described as above. The conditions noted are these: Gynecologic cancer cell panel viability, ATPlite luminescence, 48 h; series mostly up to 57.5 µM. In outline:
as §2

Sequence of Calcium and integrin-binding protein 1 (Homo sapiens) (Q99828 whole entry, looked up): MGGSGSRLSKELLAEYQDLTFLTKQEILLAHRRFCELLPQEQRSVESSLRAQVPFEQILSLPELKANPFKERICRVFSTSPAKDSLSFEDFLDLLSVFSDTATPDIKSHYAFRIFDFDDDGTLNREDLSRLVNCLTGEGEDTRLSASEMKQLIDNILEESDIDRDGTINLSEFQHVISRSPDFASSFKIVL
Sequence of Glutathione peroxidase 1 (Homo sapiens) (P07203 whole entry, looked up): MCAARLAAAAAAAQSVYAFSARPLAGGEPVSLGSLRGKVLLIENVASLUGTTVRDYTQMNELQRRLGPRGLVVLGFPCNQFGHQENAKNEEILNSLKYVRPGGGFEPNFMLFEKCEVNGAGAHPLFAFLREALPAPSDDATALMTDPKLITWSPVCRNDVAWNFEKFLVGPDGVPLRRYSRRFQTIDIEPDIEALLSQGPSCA
Sequence of Phospholipid hydroperoxide glutathione peroxidase GPX4 (Homo sapiens) (P36969 whole entry, looked up): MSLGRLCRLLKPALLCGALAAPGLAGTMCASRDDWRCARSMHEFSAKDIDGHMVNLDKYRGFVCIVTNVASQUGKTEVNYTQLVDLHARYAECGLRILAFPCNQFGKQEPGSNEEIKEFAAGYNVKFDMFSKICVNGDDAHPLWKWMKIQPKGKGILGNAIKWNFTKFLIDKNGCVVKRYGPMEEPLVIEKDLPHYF

As to `CC1=C[C@H]2O[C@@H]3C[C@H]4OC(=O)/C=C/C=C/C(=O)OCC/C(C)=C/C(=O)OC[C@@]2(CC1)[C@]4(C)[C@]31CO1`, the Potency entry in [1], in test [2], in test [4], in test [5] and in test [7] was “inactive” throughout. Moreover, the Potency in test [3] was 0.0056 µM (active); in the test on CRL-7250, 0.0252 µM (active); in the test with HEK293, 0.008 µM (active); in the test with HaCat, 0.112 µM (active); in the test on NIH3T3, 0.0282 µM (active); with CASKI, 0.112 µM (active). The Potency is 0.0251 µM (active) in the test on Es-2, 0.126 µM (active) in the test with JEG-3, 0.0708 µM (active) in the test with PA-1 and 0.0891 µM (active) in the test on Tov-21-G. The outcome in test [6] was “inactive [at 25.7 µM]”.

Consider `C[C@]12CC[C@H]3[C@@H](CCC4=C/C(=N/OCC(=O)O)CC[C@@]43C)[C@@H]1CC[C@@H]2O`, for which the Potency result (in test [1]; in [2]; in test [3]; in [5]; in [7]; with C33A) was “inactive” throughout. Further, the Potency result in the test on CASKI, in the test on Es-2, in the test on Hek293T, in the test on JEG-3, in the test with OV90 and with PA-1 was “inactive” in each case. The Potency entry in the test on Tov-21-G and in the test with Tov112D was “inactive” each time. Also, the compound was called inactive in [6]. Also, the max response was -2.05% in the test on CRL-7250, -5.05% in the test with HEK293, -24.1% in the test with HaCat and 3.02% in the test on NIH3T3.

On to `CC1=C[C@H]2O[C@@H]3[C@H](O)[C@@H](O)[C@](C)([C@@]2(CO)C[C@@H]1O)[C@]31CO1`, for which the Potency entry in [1], in test [2], in [4], in [5] and in [7] was “inactive” each time. Further, the Potency in test [3] is 0.728 µM (active); with CRL-7250, 5.8 µM (active); in the test with HEK293, 1.3 µM (active); in the test with HaCat it was 7.31 µM (active); in the test on C33A it was 10 µM (active); in the test with CASKI, 11.2 µM (active). Moreover, the Potency in the test with Es-2 was 10 µM (active); in the test with Hek293T, 2.82 µM (active); with OV90, 8.91 µM (active); in the test on PA-1 it was 3.98 µM (active); in the test with Tov-21-G, 10 µM (active). In addition, the outcome in test [6] was inactive.

With `CC[C@H](C)[C@H](NC(=O)[C@H]1CCCCN1C)C(=O)N(COC(=O)CC(C)C)[C@H](C[C@@H](OC(C)=O)c1nc(C(=O)N[C@@H](Cc2ccc(O)cc2)C[C@H](C)C(=O)O)cs1)C(C)C`, in test [1], the outcome is “inactive [at 1.3 µM]”. The activity change, negative = inhibition was 1.44% [at 2.24 µM] in test [2], -13.5% [at 1.09 µM] in [5] and -4.53% [at 1.03 µM] in [6]. Moreover, the Potency in test [3] was 0.0011 µM (active); with CRL-7250, 0.0047 µM (active); in the test with HEK293, 0.0004 µM (active); in the test with NIH3T3 it was 0.0012 µM (active); with Es-2 it was 0.0083 µM (active); with Tov-21-G it was 0.0052 µM (active). Further, the Potency in the test on Tov112D was 0.0041 µM (active). The figures for the activity, negative = inhibition in test [4] and in [7] were -5.19% [at 1.09 µM] and 2.85% [at 1.03 µM], respectively. The max response in the test on HaCat was -10.6%.

As to `CC[C@H]1C[C@@H]2CC[C@@H](O2)[C@@H](C)C(=O)O[C@H](CC)C[C@H]2CC[C@H](O2)[C@H](C)C(=O)O[C@@H](C)C[C@@H]2CC[C@@H](O2)[C@@H](C)C(=O)O[C@H](CC)C[C@H]2CC[C@H](O2)[C@H](C)C(=O)O1`, the Potency result (in test [1]; in [2]; in test [4]; in test [5]; in test [7]; in the test on JEG-3) was “inactive” each time. Further, the Potency is 0.0108 µM (active) in test [3]; 0.385 µM (active) with CRL-7250; 0.0217 µM (active) with HEK293; 0.0685 µM (active) in the test on HaCat; 0.0385 µM (active) in the test with NIH3T3; 0.224 µM (active) in the test with C33A. The Potency was 0.447 µM (active) in the test with CASKI; 0.501 µM (active) in the test on Es-2; 0.355 µM (active) in the test with Hek293T; 0.0891 µM (active) in the test with OV90; 0.178 µM (active) in the test on PA-1. Moreover, the outcome in [6] was inactive.
